Assay results as given in PubChem BioAssay (Tox21).
Results filed as inconclusive are left out. Calls of active or inactive are those of the source. Unless noted, calls come from the whole dose curve; as a rule, active = well fitted curve in the direction sought with a large enough effect in the repeat runs; inconclusive = weak or mixed curves; inactive = no such curve, though single readings can be large; an effect the other way counts as inactive or inconclusive.

Assays:
[1] = qHTS assay for small molecule agonists of the p53 signaling pathway (AID 651631; calls by dose curve; note: nearly all actives have a fitted effect of over 15% in size)
In short: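 Fluorescence intensity from cleaved LiveBLAzer B/G substrate (2 h, room temperature) served as the signal. Beforehand, HCT-116 reporter cells bearing p53 response elements were treated 16 h at 37 °C with DMSO-dissolved compounds.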

[2] = qHTS assay for small molecules that induce genotoxicity in human embryonic kidney cells expressing luciferase-tagged ATAD5 (AID 651632); note: nearly all actives have a fitted effect of over 15% in size
In short: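 Test compounds were delivered by pin tool onto HEK293T reporter cells (2,000/well) expressing ATAD5 fused to luciferase. After 16 hr at 37C, 5% CO2, Amplite was added for 30 min at room temperature and luminescence was measured.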

[3] = qHTS assay for small molecule agonists of the p53 signaling pathway - cell viability (AID 651633; calls by dose curve;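 note: p53RE-bla HCT reporter cells with a stable beta-lactamase p53 reporter; series mostly up to about 83 µM; nearly all actives have a fitted effect of over 30% in size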)
In short: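 Viability counter-read: CellTiter-Glo luminescence (30 min, room temperature) in the same p53RE-bla plates. These plates had been exposed to compounds for 16 h at 37 C.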

[4] = qHTS assay for small molecules that induce genotoxicity in human embryonic kidney cells expressing luciferase-tagged ATAD5 - cell viability (AID 651634; calls by dose curve; note: nearly all actives have a fitted effect of over 25% in size)
In short: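 Quantitative high-throughput format. HEK293T cells expressing ATAD5 fused to luciferase were plated at 2,000 cells/well and treated 15.5 hr with compound versus DMSO. Viability was determined by fluorescent live-cell protease substrate, 30 min at 37C.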

[5] = qHTS assay for small molecule disruptors of the mitochondrial membrane potential - cell viability (AID 720634; calls by dose curve;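 note: human HepG2 liver cancer cells; series mostly up to about 83 µM; nearly all actives have a fitted effect of over 20% in size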)
In short: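 Same-well counter-screen: following the MMP dye addition, CellTiter-Glo was added to 1 hr compound-treated HepG2 cells and luminescence read after 30 min at room temperature.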

[6] = qHTS assay to test for compound auto fluorescence at 590 nm (red) in HepG2 cells (AID 720674)
In short: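 We screened compounds on adherent HepG2 cells, incubating them for an hour at 37 C in 5% CO2 before reading emission at 590 nm under 540 nm excitation; values reflect equivalence to Rose Bengal sodium fluorescence.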

[7] = qHTS assay to test for compound auto fluorescence at 535 nm (green) in HepG2 cells (AID 720675)
[8] = qHTS assay to test for compound auto fluorescence at 460 nm (blue) in HEK293 cells (AID 720678)
In short: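 Triamterene serves as the blue fluorophore standard. Compound signal at 405/460 nm is read in HEK293 wells (2,000 cells, 10% dialyzed FBS) after overnight treatment at 37C.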

[9] = qHTS assay to test for compound auto fluorescence at 590 nm (red) in HEK293 cells (AID 720679)
In short: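 We plated HEK293 cells in 10% dialyzed FBS medium, let them adhere for 4-5 hr, then added 23 nL compound. Overnight at 37C and 5% CO2 preceded fluorescence measurement at 540/590nm.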

[10] = qHTS assay to test for compound auto fluorescence at 535 nm (green) in HEK293 cells (AID 720680)
[11] = qHTS assay to test for compound auto fluorescence at 460 nm (blue) in HEK293 cell free culture (AID 720681)
In short: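 Blue fluorescence (Ex 405/Em 460 nm, triamterene-equivalent) was read immediately after pin transfer of compound or DMSO into medium (DMEM, 10% FBS) without cells.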

[12] = qHTS assay to test for compound auto fluorescence at 535 nm (green) in HEK293 cell free culture (AID 720682)
In short: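 Intrinsic compound fluorescence is measured in culture medium containing 10% FBS, with excitation at 485 nm and detection at 535 nm, referenced to fluorescein.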

[13] = qHTS assay to test for compound auto fluorescence at 590 nm (red) in HEK293 cell free culture (AID 720683)
In short: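 Red-channel autofluorescence of compounds in culture medium (DMEM, 10% FBS), no cells, measured at 540/590 nm. Rose Bengal sodium is the reference fluorophore for equivalence.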

[14] = qHTS assay to test for compound auto fluorescence at 590 nm (red) in HepG2 cell free culture (AID 720684)
In short: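 Cell-free; medium MEM + 10% FBS; compound or DMSO added by pintool; read Ex 540/Em 590 nm; Rose Bengal sodium as red reference fluorophore.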

[15] = qHTS assay to test for compound auto fluorescence at 460 nm (blue) in HepG2 cell free culture (AID 720685)
In short: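 Cell-free plates of MEM plus 10% FBS received 23 nL compound or DMSO vehicle; blue-channel (405/460 nm) intensity scored against triamterene as reference fluorophore.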

[16] = qHTS assay to test for compound auto fluorescence at 535 nm (green) in HepG2 cell free culture (AID 720686)
[17] = qHTS assay to test for compound auto fluorescence at 460 nm (blue) in HepG2 cells (AID 720687)
In short: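 Blue-channel autofluorescence (Ex/Em 405/460 nm, triamterene-equivalent) was measured after 1 hr compound exposure at 37 C, 5% CO2. Cells were HepG2, plated overnight at 37 C in MEM plus 10% FBS.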

[18] = molecular target: Glucocorticoid receptor (Homo sapiens) (UniProt P04150); assay: qHTS assay to identify small molecule agonists of the glucocorticoid receptor (GR) signaling pathway (AID 720691; active = well fitted activation curve with a large enough effect in the signal ratio in the repeat runs, not every such curve was filed as active; the % refers to the signal ratio)
Chain of Glucocorticoid receptor (Homo sapiens) (P04150 whole entry, looked up): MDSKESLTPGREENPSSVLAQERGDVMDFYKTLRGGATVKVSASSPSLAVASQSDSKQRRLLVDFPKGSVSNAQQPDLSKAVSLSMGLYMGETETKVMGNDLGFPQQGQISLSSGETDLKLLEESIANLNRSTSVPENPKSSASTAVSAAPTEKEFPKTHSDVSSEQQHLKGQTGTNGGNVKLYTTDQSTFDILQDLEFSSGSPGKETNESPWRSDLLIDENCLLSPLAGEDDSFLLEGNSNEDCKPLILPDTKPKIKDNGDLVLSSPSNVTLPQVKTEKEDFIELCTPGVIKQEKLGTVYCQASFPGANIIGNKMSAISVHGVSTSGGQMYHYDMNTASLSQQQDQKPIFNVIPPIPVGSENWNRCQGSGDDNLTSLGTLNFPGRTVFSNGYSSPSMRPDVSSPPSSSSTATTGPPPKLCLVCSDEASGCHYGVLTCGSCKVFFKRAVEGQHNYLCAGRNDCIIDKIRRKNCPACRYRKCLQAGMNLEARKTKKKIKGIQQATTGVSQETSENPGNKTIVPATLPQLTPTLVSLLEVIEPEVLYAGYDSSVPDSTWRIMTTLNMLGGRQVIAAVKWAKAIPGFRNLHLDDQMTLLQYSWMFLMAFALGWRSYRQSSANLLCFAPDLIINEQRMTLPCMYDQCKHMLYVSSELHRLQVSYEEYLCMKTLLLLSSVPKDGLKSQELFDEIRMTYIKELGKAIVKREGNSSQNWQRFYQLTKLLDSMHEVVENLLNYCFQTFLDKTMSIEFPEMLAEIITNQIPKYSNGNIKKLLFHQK
In short: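 A HeLa cervical cancer line expressing GR and a glucocorticoid response element-driven beta-lactamase gene is treated with compounds for 18 h; LiveBLAzer B/G FRET substrate is then applied and fluorescence read.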

[19] = molecular target: Glucocorticoid receptor (Homo sapiens) (UniProt P04150); assay: qHTS assay to identify small molecule antagonists of the glucocorticoid receptor (GR) signaling pathway (AID 720692; active = well fitted inhibition curve with a large enough effect in the signal ratio in the repeat runs, not every such curve was filed as active; the % refers to the signal ratio)
In short: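 GRE-bla HeLa line, dex-stimulated (5 nM final). Compound exposure 18 h, 37 C. Beta-lactamase FRET read after 2 h RT substrate.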

[20] = qHTS assay for small molecule disruptors of the mitochondrial membrane potential (AID 720635); note: potency is the fitted concentration of half-maximal effect
In short: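 Mitochondrial membrane potential tracked with Mito-MPS dye, red aggregates (ex 540/em 590 nm) against green monomers (ex 490/em 535 nm). Compound treatment 1 hr at 37C, dye 30 min in HepG2.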

Measured: Potency

CCCCCCC=O
not listed: [20]
inactive: all other assays above

O=C1C(c2[nH]c3ccccc3c2O)=Nc2ccccc21
active: [20] 4.22 µM
not listed: [7] | [9] | [19]
inactive: all other assays above

O=C(O)Cn1c(=O)n(Cc2ccc(Br)cc2F)c(=O)c2ccc(Cl)cc21
not listed: [4] | [7] | [9] | [17] | [19] | [20]
inactive: all other assays above

CN(C)CCOC(=O)COc1ccc(Cl)cc1
not listed: [7] | [17] | [20]
inactive: all other assays above

C=Cc1ccc(C)cc1
inactive: all assays above

C=C(C)C(=O)OCC(C)C
not listed: [2] | [9] | [17] | [18] | [19]
inactive: all other assays above

CCO[Si](CCCN)(OCC)OCC
not listed: [7]
inactive: all other assays above

COc1ccc(C)cc1N
not listed: [2]
inactive: all other assays above

CC1(C)S[C@@H]2[C@H](NC(=O)COc3ccccc3)C(=O)N2[C@H]1C(=O)O
not listed: [9] | [17] | [19]
inactive: all other assays above

C=CC(=O)OCCC(=O)O
not listed: [7] | [19]
inactive: all other assays above

CC1(C)NC(=O)NC1=O
not listed: [17]
inactive: all other assays above

CC(C)CC(=O)CC(C)CC(C)C (configuration not stated)
inactive: all assays above

COc1ccc([N+](=O)[O-])cc1N
active: [20] 48.8 µM
not listed: [9] | [17]
inactive: all other assays above

CC(=O)Oc1ccc(C)cc1
inactive: all assays above

CC1(C)CC(N)CC(C)(CN)C1 (configuration not stated)
not listed: [7] | [17]
inactive: all other assays above

Cc1ccc([N+](=O)[O-])cc1S(=O)(=O)O
inactive: all assays above

CC(C)(C#N)c1cc(Cn2cncn2)cc(C(C)(C)C#N)c1
not listed: [7] | [9] | [20]
inactive: all other assays above
